Data from PubChem BioAssay AID504806 (National Center for Advancing Translational Sciences (NCATS), 2011).
Calls of active or inactive are those of the source. Calls follow the shape of the dose curve; as a rule, active = well fitted activation curve with a large enough effect; inactive = flat fitted curve, though single readings scatter.

Experiment: Followup screen of LOPAC molecules that induce DNA re-replication in SW480 adenocarcinoma cells
Details: Hoechst nuclear DNA content imaging, 48 h; series mostly up to 46.1 µM
From the text: NIH Molecular Libraries Probe Production Network [MLPCN] NIH Chemical Genomics Center [NCGC] MLPCN Grant: Fast Track K99 CA136555 Assay Provider: Melvin DePamphilis, NICHD, NIH Assay Overview Eukaryotic cells normally restrict genome duplication to once per cell division. When this process is aberrant, DNA re-replication occurs when cells reinitiate DNA replication before the first round of replication is complete. DNA re-replication induces the DNA damage response, arrests cell proliferation, and triggers apoptosis. The cell cycle components cyclin A, Cdt-1, Cdc6 and geminin are critical regulators of this process and their misregulation results in DNA re-replication in normal and cancer cells. To identify compounds that induce re-replication in normal cells, an image-based assay was used to measure DNA content of nuclei, as detected by the fluorescent DNA binding dye, Hoechst. Cell nuclei were imaged by a fluorescence scanning plate imager and compounds that induce DNA re-replication were identified by the increase of nuclei with elevated fluorescence intensity.
Assay Protocol Summary For screening, 250 cells in 5 uL/well were dispensed into black clear 1536-well plates (Aurora) using a solenoid-based dispenser. Following transfer of 23 nL compound or DMSO vehicle by a pin tool, the plates were incubated 48 hr at 37 C and 5% CO2. After addition of 1 uL/well Hoescht stain, the plates were incubated 40 min at 37 C, 5% CO2 and total intensity of fluorescent objects (nuclei) were enumerated by an Acumen Explorer Ex3 (TTP LabTech) fluorescence scanning plate imager (405 nm excitation, 500-530 nm emission). Keywords: NIH Roadmap, MLPCN, MLI, MLSMR, qHTS, NCGC, DNA replication, cancer

Compound | Potency
CCN(CC)C(=S)SSC(=S)N(CC)CC.[Cl-].[Cl-].[Cu+2] | 37.8 nM (active)
CC(=O)[O-].CS(C)=O.[Cu+] | inactive
CS(C)=O.[Cl-].[Cl-].[Cu+2] | inactive
CC(=O)[O-].CCN(CC)C(=S)SSC(=S)N(CC)CC.[Cu+] | 37.8 nM (active)
CCN(CC)C(=S)SSC(=S)N(CC)CC | 30 nM (active)
CCCCCCN(CCCCCC)C(=O)Cc1c(-c2ccc(F)cc2)[nH]c2ccccc12 | 26800 nM (active)
